Compound activity as filed in PubChem.
DT40 TDP1 CPT: DT40-hTDP1 cell growth loss with CPT | chicken DT40 Tdp1-/-;hTDP1 cells + 20 nM CPT, ATP luminescence, 48 h | Potency, µM (highest dose often 46.2 µM), without a hit: at the highest dose activity change, negative = growth inhibition, most hits filed as inhibitors | hit rate 12% among 420,000 | AID 686979; further: nearly all actives have a fitted effect of over 55% in size
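Chicken DT40 Tdp1-/- cells stably complemented with human TDP1 were seeded at 400 cells/well in medium containing 20 nM camptothecin, exposed to pin-transferred compounds, and grown at 37 °C for at least 48 hr. Viability was read as ATP luminescence.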
PLK1 PBD inh: inhibitors of human PLK1 polo-box domain binding; Potency, µM, for the others: max response, negative = inhibition, usual class: inhibitors; Plk1 PBD binding of FITC phosphopeptide, fluorescence polarization; AID 720504; hit rate 2.8% among 360,000; P53350; further: series mostly up to about 57 µM; nearly all actives have a fitted effect of over 65% in size
VDR inhibitor: inhibitors of human vitamin D receptor; P11473; Potency, µM, for the others: max response, negative = inhibition, actives largely listed as inhibitors; hit rate 0.93% among 400,000; VDR-SRC2-3 peptide fluorescence polarization, 2 h
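Signal is fluorescence polarization, reporting how far test compounds block the interaction of VDR with the SRC2-3 coregulator peptide after a 2 h room-temperature incubation.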
DT40 TDP1 no CPT: qHTS for Inhibitors of human tyrosyl-DNA phosphodiesterase 1 (TDP1): qHTS in cells in absence of CPT; DT40 Tdp1-/- hTDP1 cells, no CPT, ATP luminescence, 48 h; Potency, µM (titrated, usually from 46.2 µM), without a hit: top-dose activity change, negative = growth inhibition, hits mostly inhibitors; hit rate 15% among 420,000; AID 686978, 2013; further: nearly all actives have a fitted effect of over 55% in size
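Growth kinetics read by CellTiter-Glo luminescence after ≥48 hr at 37 °C. Cells: DT40 Tdp1-/- stably carrying human TDP1, 400 per well, compound exposure in the absence of CPT (DMSO vehicle).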
TDP1 block: TDP1 (human) enzyme inhibition | recombinant TDP1, AlphaScreen DNA substrate cleavage | Potency, µM (series often up to 130 µM), without a hit: at the top dose activity change, negative = inhibition, actives largely listed as inhibitors | hit rate 0.28% among 350,000 | AID 485290; further: nearly all actives have a fitted effect of over 40% in size
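Recombinant E. coli-expressed Tdp1 (1 nM) preincubated with compound 15 min at RT, then 5'-biotin/3'-phosphotyrosine-FITC DNA substrate (15 nM) added for 5 min. AlphaScreen beads (10 ug/ml) added, 10 min RT; tyrosine-FITC cleavage read as signal loss.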
GCN5L2 inh: blocks human GCN5L2 histone acetyltransferase | hit rate 0.21% among 390,000 | AID 504327 | Potency, µM (titrated, usually from 58.9 µM), for inactives: at the highest dose activity change, negative = inhibition, hits mostly inhibitors | Q92830 | GCN5L2 HAT assay, ThioGlo1 CoA-SH fluorescence
Target sequence (Q92830 whole entry, looked up): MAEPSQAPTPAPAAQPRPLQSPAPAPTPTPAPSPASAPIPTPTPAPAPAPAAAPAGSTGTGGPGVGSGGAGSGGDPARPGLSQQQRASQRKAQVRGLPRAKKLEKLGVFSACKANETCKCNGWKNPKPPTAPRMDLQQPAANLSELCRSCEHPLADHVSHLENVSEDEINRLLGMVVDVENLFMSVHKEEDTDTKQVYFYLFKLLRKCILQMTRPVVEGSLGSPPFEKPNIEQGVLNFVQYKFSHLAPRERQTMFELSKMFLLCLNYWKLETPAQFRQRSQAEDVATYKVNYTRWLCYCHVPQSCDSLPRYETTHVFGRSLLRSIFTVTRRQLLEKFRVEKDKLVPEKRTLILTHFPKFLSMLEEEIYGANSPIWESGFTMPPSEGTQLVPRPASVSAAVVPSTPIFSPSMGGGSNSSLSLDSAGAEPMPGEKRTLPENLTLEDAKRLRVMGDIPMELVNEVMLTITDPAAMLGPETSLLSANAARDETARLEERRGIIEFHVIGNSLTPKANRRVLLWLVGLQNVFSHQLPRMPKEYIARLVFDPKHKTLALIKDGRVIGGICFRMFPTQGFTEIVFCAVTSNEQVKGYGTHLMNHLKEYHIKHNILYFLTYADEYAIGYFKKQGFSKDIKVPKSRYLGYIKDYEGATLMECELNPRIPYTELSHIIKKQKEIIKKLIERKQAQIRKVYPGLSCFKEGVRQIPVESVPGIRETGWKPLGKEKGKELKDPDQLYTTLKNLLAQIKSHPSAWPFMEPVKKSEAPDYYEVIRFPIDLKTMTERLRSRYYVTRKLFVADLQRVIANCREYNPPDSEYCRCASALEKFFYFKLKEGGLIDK
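GCN5L2 (20 nM) in 50mM HEPES pH 7.5, 0.1mM EDTA, 0.01% Tween-20 preincubated 15 min with compounds at room temperature. Reaction started with H3(1-25) 75uM, acetyl-CoA 70uM, ThioGlo1 50uM; CoA-thiol fluorescence (Ex340/Em540) read at 0 and 20 min.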
Active calls of the source: *; [ ] = dose if it differs, or a comment. In the library only some 18% were active in any assay of this set; here they are far more common. The call rests on the fitted dose curve; in most records, active means well fitted curve in the direction sought with a large enough effect; inconclusive means small, poorly fitted or top-dose-only effect, or another doubt; inactive means no such curve, though single readings can be large; an effect the other way counts as inactive or inconclusive. On the % scale 0 is the no-effect control and ±100 the full control effect; potency means the concentration at half of the fitted maximal effect.

What do the screens show for `Cc1ccc(NC(=S)N(C)Cc2cn(C)c3ccccc23)cc1`?
DT40 TDP1 CPT: 16µM*; PLK1 PBD inh: -7%; VDR inhibitor: -8%; DT40 TDP1 no CPT: inconclusive; TDP1 block: 3%; GCN5L2 inh: -3%

What do the screens show for `CSCCNC(=O)C1(C)CCN1C(=O)CCc1ccccc1` (stereo not drawn)?
DT40 TDP1 CPT: -13%; PLK1 PBD inh: -3%; DT40 TDP1 no CPT: 1%

Results for COCCN1C(=O)CCC1(C)C(=O)Nc1ccc2c(c1)OCCO2 (stereo not drawn) ?
DT40 TDP1 CPT: 16%; PLK1 PBD inh: -5%; DT40 TDP1 no CPT: 2%

What do the screens show for `COc1ccc(C2Nc3ccc(NC(C)=O)cc3C(=O)N2Cc2cccc(Cl)c2)cc1COc1ccc(NC(C)=O)cc1` (stereo not drawn)?
DT40 TDP1 CPT: 13µM*; VDR inhibitor: -15%; DT40 TDP1 no CPT: 10µM*; TDP1 block: -5%

Results for COc1cccc(CCc2ccccc2OCC(CN(C)C)OC(=O)CCC(=O)O)c1 (stereo not drawn) ?
DT40 TDP1 CPT: 16µM*; VDR inhibitor: -5%; DT40 TDP1 no CPT: 11µM*; GCN5L2 inh: -10%

Results for CN(C)CC1CCC/C(=C\c2ccc(OC(=O)c3ccc(Cl)cc3)cc2)C1=O (stereo not drawn) ?
DT40 TDP1 CPT: 0.52µM*; PLK1 PBD inh: inconclusive; VDR inhibitor: inconclusive; DT40 TDP1 no CPT: 0.41µM*

What do the screens show for `Cc1ccc(CN2CCN(/N=C/c3cccnc3)CC2)cc1`?
DT40 TDP1 CPT: -8%; PLK1 PBD inh: -14%; VDR inhibitor: -9%; DT40 TDP1 no CPT: -29%; TDP1 block: 7%; GCN5L2 inh: 29%

What do the screens show for `CCOC(=O)c1c(Nc2ccccc2)sc(/C=C2\C=Nc3ccccc32)c1O`?
DT40 TDP1 CPT: 21µM*; PLK1 PBD inh: -4%; VDR inhibitor: 2%; DT40 TDP1 no CPT: inconclusive; TDP1 block: 6%; GCN5L2 inh: -3%

How did CCCn1c(SCC(=O)N2CCN(c3ccc(OC)cc3)CC2)nc2c1c(=O)n(C)c(=O)n2C do in these assays?
DT40 TDP1 CPT: 18µM*; PLK1 PBD inh: -10%; VDR inhibitor: 0%; DT40 TDP1 no CPT: 16µM*; TDP1 block: 5%; GCN5L2 inh: 4%

How did CCc1ccc(NC(=O)CSc2nc3c(oc4ccccc43)c(=O)n2-c2cccc(C)c2)cc1 do in these assays?
DT40 TDP1 CPT: inconclusive; VDR inhibitor: -6%; DT40 TDP1 no CPT: inconclusive; TDP1 block: 0%; GCN5L2 inh: -7%

What do the screens show for `Fc1ccc2cnc(-c3ccccc3)c(-c3cc(C(F)(F)F)cc(C(F)(F)F)c3)c2c1`?
DT40 TDP1 CPT: inconclusive; PLK1 PBD inh: 9%; VDR inhibitor: -34%; DT40 TDP1 no CPT: 16µM*; GCN5L2 inh: -16%

What do the screens show for `CCSc1nnc2c(n1)OC(c1sccc1C)N(C(C)=O)c1ccccc1-2` (stereo not drawn)?
DT40 TDP1 CPT: inconclusive; VDR inhibitor: -9%; DT40 TDP1 no CPT: 13µM*; GCN5L2 inh: -14%

Results for Cc1ccc(C(=O)N2CCN(Cc3nc4sc5c(c4c(=O)[nH]3)CCCC5)CC2)cc1 ?
DT40 TDP1 CPT: 29µM*; PLK1 PBD inh: -9%; VDR inhibitor: -16%; DT40 TDP1 no CPT: 21µM*; TDP1 block: 14%; GCN5L2 inh: -3%

How did Cc1ccc(C)c(S(=O)(=O)N2CCCOC2CNC(=O)C(=O)NCc2ccccn2)c1 (stereo not drawn) do in these assays?
DT40 TDP1 CPT: -8%; PLK1 PBD inh: -9%; VDR inhibitor: -23%; DT40 TDP1 no CPT: -6%; TDP1 block: 0%; GCN5L2 inh: -8%

How did COc1ccc2[nH]cc(CCNc3ncncc3-c3ccccc3C(F)(F)F)c2c1 do in these assays?
DT40 TDP1 CPT: 16µM*; VDR inhibitor: -20%; DT40 TDP1 no CPT: inconclusive; GCN5L2 inh: -13%

What do the screens show for `CN(C)C(=O)CSc1ncnc2scc(-c3ccccc3)c12`?
DT40 TDP1 CPT: 3%; PLK1 PBD inh: -16%; VDR inhibitor: 24%; DT40 TDP1 no CPT: -28%; TDP1 block: 1%; GCN5L2 inh: -2%

How did CN(Cc1c(C(=O)N/N=C/c2c(F)cccc2Cl)nnn1-c1nonc1N)C1CCCCC1 do in these assays?
DT40 TDP1 CPT: -7%; PLK1 PBD inh: -9%; DT40 TDP1 no CPT: -3%

How did COc1cccc2sc(Nc3nnc(-c4ccccc4Cl)o3)nc12 do in these assays?
DT40 TDP1 CPT: 1.6µM*; PLK1 PBD inh: -24%; VDR inhibitor: 6%; DT40 TDP1 no CPT: 1.5µM*; TDP1 block: 5%; GCN5L2 inh: -5%

How did CCCCn1c(-c2cccs2)nc2nc3ccccc3nc21 do in these assays?
DT40 TDP1 CPT: inconclusive; PLK1 PBD inh: -2%; VDR inhibitor: -1%; DT40 TDP1 no CPT: 23µM*; TDP1 block: -8%; GCN5L2 inh: -17%

How did CCC(=O)N1CCN(c2nc(-c3ccc(Cl)cc3)cs2)CC1 do in these assays?
DT40 TDP1 CPT: 23µM*; PLK1 PBD inh: inconclusive; VDR inhibitor: 1%; DT40 TDP1 no CPT: 23µM*; TDP1 block: 5%[56.1 µM]; GCN5L2 inh: -4%

What do the screens show for `CCOC(=O)[C@]12CCCC=C1N(CCC1=CCCCC1)C(=O)[C@H](CC(=O)NCc1ccc(C)o1)C2`?
DT40 TDP1 CPT: inconclusive; PLK1 PBD inh: -8%; DT40 TDP1 no CPT: 13µM*

Results for NC(=O)CC(NC(=O)c1ccccc1)c1ccc(N2CCc3ccccc3C2)c([N+](=O)[O-])c1 (stereo not drawn) ?
DT40 TDP1 CPT: inconclusive; PLK1 PBD inh: -19%; VDR inhibitor: 7%; DT40 TDP1 no CPT: inconclusive; GCN5L2 inh: -1%

Results for Cc1c(C(=O)Nc2ccccc2C(=O)N2CCOCC2)cccc1[N+](=O)[O-] ?
DT40 TDP1 CPT: -1%; PLK1 PBD inh: -3%; VDR inhibitor: 1%; DT40 TDP1 no CPT: 0%; TDP1 block: 3%; GCN5L2 inh: 0%

Results for COc1ccc(Cl)cc1S(=O)(=O)N1CCN=C1c1ccccc1 ?
DT40 TDP1 CPT: -27%; PLK1 PBD inh: -17%; VDR inhibitor: -5%; DT40 TDP1 no CPT: -22%; TDP1 block: 0%; GCN5L2 inh: -12%

Results for C=CCN(CC=C)S(=O)(=O)c1ccc(NC(=S)NC(=O)C2CC2)cc1 ?
DT40 TDP1 CPT: 23µM*; PLK1 PBD inh: -26%; VDR inhibitor: 38%; DT40 TDP1 no CPT: 13µM*; TDP1 block: 1%; GCN5L2 inh: -6%
